# Measurements taken from PubChem BioAssay.
# Activity calls are given as the source filed them.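 How the source made its calls, unless noted: active means inhibition at or above 50% at 10 µM; inactive means inhibition below 50%.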
# Experiments:
# [1] = inhibitors of TNFa-induced NFkB p65 translocation, primary screen, imaging, HUVEC, MLSMR starter and 10KST1 sets (AID 438;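 active means inhibition above 20% together with a positive visual image hit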;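 further: compound added about 3h40 before a 20 min TNFalpha stimulation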;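 on inhibition: signal is the nuclear over cytoplasmic p65 intensity ratio per well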); conditions: HUVEC TNFa-induced p65 nuclear translocation; cell count: measured here: nuclei count (cytotoxicity indicator), at 2.08 µM; inhibition: at 2 µM, stronger effect = higher value, 0% TNFa-plus-vehicle, 100% no-TNFa wells
# [2] = inhibitors of mutant huntingtin aggregation, primary screen, imaging, exon1htt(103Q)mCFP cells, high-content imaging (AID 483;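 active means visual image review flags a hit and inhibition of aggregation exceeds 20%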;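 further: compound exposure lasted 3 days before fixation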;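 on nuclei count: percent of the per-plate median nuclei count of sample wells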); conditions: exon1htt(103Q)mCFP cell line, aggregate imaging, at 2 µM; inhibition of aggregation: stronger effect = higher value; nuclei count: measured here: cell count, toxicity
# [3] = inhibitors of E-selectin induction by TNFa, primary screen, imaging, HUVEC, immunofluorescence, MLSMR starter and 10KST1 sets (AID 487;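 active means visually confirmed hit in the image check and inhibition above 20%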;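 on inhibition: signal is fraction of cell area covered by stained E-selectin grains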;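 on nuclei count: 100% = median nuclei count of all wells on the same plate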); conditions: HUVEC TNFalpha-induced E-selectin immunofluorescence imaging, at 2 µM; inhibition: stronger effect = higher value; nuclei count: measured here: cell number, toxicity
# [4] = target: Voltage-gated potassium channel subunit beta-2 (Rattus norvegicus) (UniProt P62483); test: KvBeta enzyme negative modulators, primary screen, biochemical, NADPH fluorescence (AID 622;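 active means fluorescence slope higher than the sample average by over 3 SD, cut at about -0.22 in these data, passing the limit was not always enough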;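 further: slope of raw intensity against log time taken from 70 to 1610 s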); conditions: recombinant KvBeta, 4-cyanobenzaldehyde reduction, at 10 µM, stronger effect = higher value
# Sequence of Voltage-gated potassium channel subunit beta-2 (Rattus norvegicus) (P62483 whole entry, looked up): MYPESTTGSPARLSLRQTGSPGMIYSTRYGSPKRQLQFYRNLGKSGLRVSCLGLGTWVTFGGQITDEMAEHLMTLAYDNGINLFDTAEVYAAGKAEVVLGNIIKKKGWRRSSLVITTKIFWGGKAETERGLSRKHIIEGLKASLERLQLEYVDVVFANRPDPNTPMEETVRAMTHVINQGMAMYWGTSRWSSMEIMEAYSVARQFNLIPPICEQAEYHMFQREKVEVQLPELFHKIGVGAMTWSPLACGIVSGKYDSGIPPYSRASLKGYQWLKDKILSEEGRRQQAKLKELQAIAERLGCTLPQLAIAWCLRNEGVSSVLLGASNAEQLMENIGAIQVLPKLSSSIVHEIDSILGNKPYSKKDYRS
# [5] = target: Voltage-gated potassium channel subunit beta-2 (Rattus norvegicus) (UniProt P62483); test: KvBeta positive modulators, primary screen, biochemical, NADPH fluorescence (AID 623;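 active means NADPH fluorescence slope more negative than the mean of all samples by about 3 SD, 99.7% confidence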;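 further: fluorescence intensity change per second fitted from 20 to 320 s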); conditions: Recombinant KvBeta, NADPH fluorescence decrease slope, 10 min; at 10 µM; stronger effect = lower value
# [6] = target: Alpha-2C adrenergic receptor (Homo sapiens) (UniProt P18825); test: modulators of alpha2C/GIRK thallium flux, primary screen, cell-based, HEK293 alpha2C/GIRK1/2 (AID 624;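 active means fluorescence slope after compound addition differing from the mean of all screened samples at 99.7% confidence, in either direction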;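 further: slope of fluorescence ratio to pre-addition baseline per second over 15 to 24 s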); conditions: thallium flux BTC fluorescence, at 10 µM, actives lie on both sides
# Sequence of Alpha-2C adrenergic receptor (Homo sapiens) (P18825 whole entry, looked up): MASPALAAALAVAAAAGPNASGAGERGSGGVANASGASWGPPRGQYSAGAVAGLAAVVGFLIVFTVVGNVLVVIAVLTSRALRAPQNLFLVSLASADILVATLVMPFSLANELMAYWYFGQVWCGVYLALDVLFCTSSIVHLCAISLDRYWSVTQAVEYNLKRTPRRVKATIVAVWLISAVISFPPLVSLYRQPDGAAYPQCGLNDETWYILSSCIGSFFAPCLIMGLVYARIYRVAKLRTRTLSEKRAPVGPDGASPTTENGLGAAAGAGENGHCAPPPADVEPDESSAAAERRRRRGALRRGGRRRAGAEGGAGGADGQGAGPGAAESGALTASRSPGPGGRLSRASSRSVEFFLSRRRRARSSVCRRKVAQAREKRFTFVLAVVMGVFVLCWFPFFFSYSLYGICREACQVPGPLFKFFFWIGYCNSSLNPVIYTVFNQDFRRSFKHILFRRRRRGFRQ
# [7] = inhibitors of Sendai virus-induced IRF3 signaling, primary screen, TLR/RLR signaling modifier project, cell-based, Sendai virus stimulus, luciferase, 10K MLSCN set (AID 602276); conditions: HEK293 RL24 IRF3 luciferase reporter, at 10 µM, stronger effect = higher value;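 further: firefly luciferase from ISG56 promoter only with Renilla not read in this screen; 0% = Sendai virus plus DMSO and 100% = medium plus DMSO without virus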
# [8] = inhibitors of poly I:C-induced TLR3 signaling, primary screen, cell-based, poly I:C stimulus, luciferase, 10K MLSCN set (AID 602277;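 active means inhibition of the reporter signal at or above 50%; inactive means inhibition below 50%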); conditions: HEK293-TLR3 RL24 IRF3 luciferase reporter, at 10 µM, stronger effect = higher value
Compound,cell count [1],inhibition [1],inhibition of aggregation [2],nuclei count [2],inhibition [3],nuclei count [3],fluorescence slope [4],NADPH fluorescence slope [5],slope [6],inhibition [7],inhibition [8]
Cc1cccc(CCNC(=O)C2CCCN(S(=O)(=O)c3cnc[nH]3)C2)c1 (centres undefined),518,16.1% (inactive),21.6% (inactive),89.8%,-107% (inactive),107%,-0.523 (inactive),6.1e-06 (inactive),0.0065 (inactive),30.1% (inactive),8.46% (inactive)
COCCNC(=O)C1CCCN(c2ncccn2)C1 (centres undefined),648,7.5% (inactive),5.6% (inactive),100%,98.1% (active),76.1%,-0.539 (inactive),-6.8e-05 (inactive),0.00583 (inactive),14.2% (inactive),20.8% (inactive)
COc1ccc(-n2c(Cc3cccn3C)nnc2SCC(=O)Nc2cccc(OC)c2)cc1,545,0.5% (inactive),5.4% (inactive),93.7%,-28.8% (inactive),90.2%,-0.632 (inactive),2.3e-05 (inactive),0.00546 (inactive),-1.72% (inactive),5.53% (inactive)
CCN(CC)c1ccc(NC(=O)CN2CCN(CC(=O)Nc3ccccc3F)CC2)cc1,348,3.1% (inactive),5.8% (inactive),104%,-45.9% (inactive),113%,-0.413 (inactive),-3.8e-05 (inactive),0.00308 (inactive),12.9% (inactive),19.4% (inactive)
COC(=O)c1sc2ccccc2c1NC(=O)c1cccs1,729,16.4% (inactive),21.4% (inactive),101%,1.4% (inactive),99.1%,-0.551 (inactive),-2.2e-05 (inactive),0.00536 (inactive),-16.8% (inactive),-27.9% (inactive)
CN(C)CCCN1C(=O)CSC1c1ccccc1 (centres undefined),607,-8.9% (inactive),30.6% (inactive),93.9%,-57.4% (inactive),104%,-0.541 (inactive),-3e-05 (inactive),0.00787 (inactive),4.6% (inactive),35.9% (inactive)
Cn1cccc1Cc1nnc(SCC(=O)Nc2ccc(F)cc2F)n1-c1ccc(F)cc1,664,-5.5% (inactive),-16.9% (inactive),93.7%,-12.3% (inactive),99.4%,-0.546 (inactive),-7.7e-05 (inactive),0.00521 (inactive),10.4% (inactive),32.3% (inactive)
CCOC(=O)c1cc2n(n1)C(C(F)(F)C(F)(F)F)CC(C)N2 (centres undefined),650,-12.1% (inactive),4.6% (inactive),113%,-30.4% (inactive),106%,-0.429 (inactive),2.3e-05 (inactive),0.00828 (inactive),11.4% (inactive),14.9% (inactive)
CCOC(=O)c1[nH]c2ccccc2c1NC(=O)C(CC)CC,689,-10.7% (inactive),-18.7% (inactive),118%,-11% (inactive),107%,-0.466 (inactive),-3.3e-05 (inactive),0.00668 (inactive),12.4% (inactive),40.3% (inactive)
CN(C)CCN1C(=O)C(O)=C(C(=O)c2cc3ccccc3o2)C1c1ccc(N(C)C)cc1 (centres undefined),577,5.8% (inactive),11.6% (inactive),95.2%,23.3% (inactive),109%,-0.549 (inactive),-2.9e-05 (inactive),0.00711 (inactive),7.8% (inactive),27.2% (inactive)
CC1CCCC(C)N1C(=O)COC(=O)c1ccc[nH]c1=O (centres undefined),476,0% (inactive),3.4% (inactive),98.4%,25.2% (inactive),113%,-0.326 (inactive),-7.3e-06 (inactive),0.00649 (inactive),16.7% (inactive),31.4% (inactive)
Cc1ccc(-c2noc(-c3ccccc3C(=O)NCC3CCCO3)n2)cc1 (centres undefined),763,2% (inactive),-9% (inactive),110%,8.3% (inactive),106%,-0.442 (inactive),5.9e-05 (inactive),0.00648 (inactive),-20% (inactive),-30.1% (inactive)
c1ccc(CSc2nnc(-c3cccs3)n2Cc2ccco2)cc1,601,-13.3% (inactive),-3.7% (inactive),102%,51.5% (inactive),102%,-0.488 (inactive),3.8e-06 (inactive),0.00593 (inactive),-8.26% (inactive),-9.64% (inactive)
CCOC(=O)c1sc(NC(=O)CSc2n[nH]c(-c3ccccc3)n2)c(C#N)c1C,634,-4.4% (inactive),-7.1% (inactive),94%,106% (active),122%,-0.393 (inactive),2.8e-05 (inactive),0.00567 (inactive),7.86% (inactive),-25.2% (inactive)
COc1ccc(OC)c(S(=O)(=O)Nc2ccccc2SC)c1,623,-5% (inactive),20% (inactive),96.7%,20.9% (inactive),85.2%,-0.486 (inactive),-3.4e-05 (inactive),0.00443 (inactive),21% (inactive),24% (inactive)
CCOc1cccc(OCCCCn2ccnc2)c1,339,-3.1% (inactive),-7.7% (inactive),99%,-124% (inactive),114%,-0.36 (inactive),5e-05 (inactive),0.00579 (inactive),9.17% (inactive),21.4% (inactive)
Cc1csc2ncc(C(=O)N3CCc4ccccc43)c(=O)n12,601,5.3% (inactive),-17% (inactive),104%,10% (inactive),110%,-0.551 (inactive),-4.3e-05 (inactive),0.00571 (inactive),11.1% (inactive),39.2% (inactive)
Cc1cc(C)n2nc(SCc3cc(=O)n4ccccc4n3)nc2n1,536,-16.3% (inactive),13% (inactive),66.3%,-75.8% (inactive),112%,-0.29 (inactive),-4.7e-06 (inactive),0.00424 (inactive),5.17% (inactive),14.4% (inactive)
O=C(Cn1cc2c(n1)CCCCC2)N1CCc2ccccc21,708,-3.4% (inactive),18.5% (inactive),103%,-102% (inactive),109%,-0.52 (inactive),-4.3e-05 (inactive),0.00739 (inactive),7.59% (inactive),34.4% (inactive)
